Out of some 44,000 compounds screened, fewer than 10 were called active. Calls follow the shape of the dose curve; as a rule, active = well fitted activation curve with a large enough effect; inconclusive = small, poorly fitted or top-dose-only effect, or another doubt; inactive = no such curve, though single readings can be large or run the other way. Not all results are given here.

Sequence of Beta-2 adrenergic receptor (Homo sapiens) (P07550 whole entry, looked up): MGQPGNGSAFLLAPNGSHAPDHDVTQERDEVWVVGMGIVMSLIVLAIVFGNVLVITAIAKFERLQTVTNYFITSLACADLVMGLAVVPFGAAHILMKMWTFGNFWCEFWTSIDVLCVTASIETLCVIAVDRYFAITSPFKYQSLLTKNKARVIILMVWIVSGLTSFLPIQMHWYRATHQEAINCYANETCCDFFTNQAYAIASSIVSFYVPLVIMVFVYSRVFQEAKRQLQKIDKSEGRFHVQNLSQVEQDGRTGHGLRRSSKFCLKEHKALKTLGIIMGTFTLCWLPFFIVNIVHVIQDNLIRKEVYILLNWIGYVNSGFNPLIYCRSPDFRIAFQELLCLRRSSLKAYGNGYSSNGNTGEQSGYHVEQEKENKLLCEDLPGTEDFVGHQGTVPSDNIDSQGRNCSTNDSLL

The target in this assay is Beta-2 adrenergic receptor (Homo sapiens) (UniProt P07550). Put plainly: qHTS assay of beta-arrestin-biased ligands of beta2-adrenergic receptor: NCGC Sytravon Library Screen. To be noted: HTLA Tango cells, beta-arrestin recruitment, luciferase luminescence, 18 h; series mostly up to 46.1 µM. From the text:
The concept of biased agonism is an emerging concept of molecular pharmacology which proposes that seven transmembrane receptors (7TMRs) or G protein-coupled receptors (GPCRs), exist in multiple signaling conformations and complexes and that ligands (either agonists or antagonists) can induce signaling biased responses for distinct signal transduction cascades. […] Furthermore, accumulating evidence over the last decade has drawn attention to a novel function of beta-arrestins as signal transducers that scaffold various signaling molecules upon activation of 7TMRs. […] This beta-arrestin-biased signaling presumably leads to distinct physiological outcomes from those by G protein activation. Additionally, the active receptor conformations which prefer on this beta-arrestin signaling are likely different from those activating G protein signaling. […] The goal of this screening project will be to discover and optimize novel beta-arrestin-biased ligands for beta2-AR signaling. A luminescent cell-based assay for beta2-AR-mediated agonism, known as the Tango assay, has been validated in which ligand binding of a recombinant beta2-AR and subsequent recruitment of a recombinant beta-arrestin lead to the release of the transcriptional activator tTA, which upregulates transcription of a tTA-responsive luciferase gene. […] Compounds from the NCGC Sytravon Library collection were screened as a concentration-titration series that ranged from 46 microM to 0.6 nM. NIH Molecular Libraries Probe Production Network [MLPCN] NIH Chemical Genomics Center [NCGC] MLPCN Grant: Fast-track/HHSN271700800025C PI: Bryan Roth and Bob Lefkowitz
Tango cells were dispensed into white, solid, tissue-culture-treated 1536-well plates at 1500 cells/well in DMEM, containing 1% fetal bovine serum (FBS). Then, 23 nL of compounds or DMSO were delivered to each well using a pin tool. Plates were incubated at 37 degrees C, 5% CO2 for 18 hr. Then 2.5 uL luminescent substrate mix (in-house prepared: 150 mM Tris-Cl, pH 7.6, 3 mM MgCl2, 1% Triton X-100, 5 mM DTT, 0.5 mM CoA, 0.15 mM ATP, 0.44 mM D-luciferin, final concentrations) was added to each well. Plates were then incubated for 15 minutes at room temperature, and subsequently measured on a ViewLux plate reader for luminescent signal using a clear filter with a 10 second exposure and 2x binning. The %Activity was determined from the corrected luminescence values. […] Concentration-response curves were fitted to the signals arising from the resulting luminescence. The concentration-effect curves were then classified based on curve quality (r2), response magnitude and degree of measured activity, and compounds were subsequently categorized based on their curve class.
For the compound `Cc1ccc(CN2COc3cc(C)c4c(oc(=O)c5ccccc54)c3C2)cc1`, the call was inactive.

Regarding `COc1ccc(OC)c(-c2csc(-c3c(N)c(C(=O)c4ccccc4)n4ccccc34)n2)c1`, the result was inactive.

On to `COc1ccc(CNC(=O)c2ccc3c(c2)nc2n3CCOC2)c(OC)c1`, for which the compound was classed as inactive.

`CCOC(=O)c1scc(-c2ccc(C)cc2)c1S(=O)(=O)Nc1cc(C)ccc1C`: the compound was classed as inactive.

For the compound `CCN(CCCNC(=O)c1ccc(Sc2ccc(C)cc2)c(NC(C)=O)c1)c1cccc(C)c1`, the call was inactive.

Regarding `CCOc1cccc(NC(=O)c2ccc(F)c(S(=O)(=O)N(CC)c3cccc(C)c3)c2)c1`, the result was inactive.

With `COc1ccc(C(=O)c2oc3ccccc3c2NC(=O)COc2cccc(C)c2)cc1`, the result was inactive.

As for `Cc1ccccc1OCc1ccc(-c2nc(C#N)c(N3CCCCC3)o2)o1`, the compound was called inactive.

As for `CCCCc1nn2c(=O)cc(COC(=O)c3ccc(NC(=O)c4ccccc4C)cc3)nc2s1`, the compound was called inactive.

For the compound `COC(=O)NNC(=O)C1CCC(C)CC1` (configuration not stated), the compound was called inactive.

For `CCc1nnc2c3ccccc3nc(N3CCN(c4ccc(C)cc4C)CC3)n12`, the outcome was inactive.

As for `CCOc1ccc(CNC(=O)Cn2cc3c(n2)-c2c(oc(C(=O)N4CCCC4)c2C)CC3)cc1`, the compound was classed as inactive.

Take `CCOCCc1nn2c(=O)cc(COC(=O)CNC(=O)c3ccc(C(C)(C)C)cc3)nc2s1`: the call was inactive.

On to `CCC(=O)N1CCc2cc(Br)cc(S(=O)(=O)NCc3ccc(Cl)cc3)c21`, for which the compound was called inactive.

Consider `Cc1nc2nc(NCc3cccc(Br)c3)[nH]n2c(=O)c1Cc1ccccc1`, for which the call was inactive.

Regarding `COc1ccc(NC(=O)C(c2ccccc2)N2Cc3ccccc3C2=O)cc1` (configuration not stated), the call was inactive.

In the case of `Cc1nc2sc(C)c(C)n2c(=O)c1S(=O)(=O)NCCc1ccc(Cl)cc1`, the compound was called inactive.

Turning to `CCOc1ccc(OCC)c(NS(=O)(=O)c2ccc3[nH]c(=O)ccc3c2)c1`, the compound was classed as inactive.

In the case of `COc1ccc(S(=O)(=O)NCCSc2nnnn2-c2ccccc2)cc1`, the compound was called inactive.

For `Cc1ccccc1CNC(=O)CCCn1nc(C)c2sc3ccccc3c2c1=O`, the compound was classed as inactive.

For `COc1cccc(N2CC(NC(=O)/C=C\c3ccccc3)CC2=O)c1` (configuration not stated), the result was inactive.

For the compound `O=C(CSc1ncc(-c2ccccc2)[nH]1)Nc1ccc(F)cc1F`, the outcome was inactive.

On to `COc1ccc(Cl)cc1NC(=O)CCC(=O)c1ccc(C)cc1`, for which the outcome was inactive.

For `Cc1c(NC(=O)C(C)(C)C)cccc1-c1nc2ccccc2s1`, the compound was called inactive.

For the compound `Cc1nn(CC(=O)O)c(=O)c2cc3cc(F)ccc3n12`, the call was inactive.

As for `CCc1ccc(N(CC)C(=O)CCn2cnc3onc(-c4ccc(F)cc4)c3c2=O)cc1`, the result was inactive.

Regarding `COc1ccc(CCNC(=O)c2cnc3sc(N4CCCCCC4)nn3c2=O)cc1OC`, the compound was called inactive.

As for `CCCn1c(=N)c(C(=O)NCc2ccccc2)cc2c(=O)n3cccc(C)c3nc21`, the outcome was inactive.

In the case of `COc1ccc(CCNC(=O)c2cc(=O)c3c(C)cc(C)cc3o2)cc1OC`, the outcome was inactive.

`Cc1ccc(S(=O)(=O)N2CCc3cc(C(=O)Nc4ccc(Cl)cc4C)ccc32)cc1`: the outcome was inactive.

`COc1cccc(NC(=O)CSC2=Nc3ccccc3C3=NC(CC(=O)NC4CCCCC4)C(=O)N23)c1` (configuration not stated): the outcome was inactive.

Regarding `CCCCOc1ccc(CNC(=O)c2ccc3c(c2)N(C)C(=O)C2CCCCN32)cc1` (configuration not stated), the call was inactive.

For `COc1ccccc1NC(=O)c1oc2ccccc2c1NC(=O)C(C)C`, the outcome was inactive.

Regarding `COc1ccc(CCNc2ncnc3onc(-c4ccc(Cl)cc4)c23)c(OC)c1`, the call was inactive.

For the compound `Cc1csc2nc(COC(=O)c3ccc(NC(=O)COc4ccccc4F)cc3)cc(=O)n12`, the result was inactive.

As to `COc1ccc(N2CCN(C(=O)C3CCCN(C(=O)c4cc5sccc5n4C)C3)CC2)cc1` (configuration not stated), the outcome was inactive.

On to `O=C(COc1ccccc1F)OCc1cc(=O)n2nc(C3CCCCC3)sc2n1`, for which the outcome was inactive.

As to `CCC1CCCCN1Cc1c(O)ccc2c(=O)c(Oc3ccccc3Cl)c(C(F)(F)F)oc12` (configuration not stated), the compound was classed as inactive.

Take `Cc1cc(=O)n(CC(=O)Nc2cccc([N+](=O)[O-])c2)c(-n2nc(C)cc2C)n1`: the result was inactive.

On to `CCOC(=O)c1c(C)[nH]c(CCC(=O)NCCCN2CCN(c3cc(C)ccc3C)CC2)c1C`, for which the outcome was inactive.

`COc1cc(Nc2nc(-c3ccc(OC)c(OC)c3)nc3ccccc23)cc(OC)c1`: the compound was called inactive.

On to `Cc1cc(C)cc(OC(C)C(=O)Nc2nc3c(s2)CCCC3)c1` (configuration not stated), for which the compound was called inactive.

Consider `COCCn1c(SCC(=O)c2cc(C)ccc2C)nc2cc(C(=O)NC3CCCC3)ccc2c1=O`, for which the call was inactive.

Consider `CCOc1ccccc1NC(=O)CCn1cnnn1`, for which the result was inactive.

With `Cc1ccc(N(C)C(=O)C2CCN(S(=O)(=O)c3ccc4c(c3)CCCN4C(=O)C3CCC3)CC2)cc1`, the compound was called inactive.

Consider `CC(=O)Nc1ccc(S(=O)(=O)NCC2CCC(C(=O)NCCc3ccccc3)CC2)cc1` (configuration not stated), for which the call was inactive.

With `CCOc1ccccc1C(=O)NC1(C(F)(F)F)C(=O)Nc2c1c(=O)[nH]c(=O)n2-c1ccc(F)cc1` (configuration not stated), the compound was classed as inactive.

As for `CCN(CC)S(=O)(=O)c1nnc(NC(=O)COc2ccccc2Cl)s1`, the outcome was inactive.

As for `COc1ccc(-c2cccc(NS(=O)(=O)c3cc(C)c(OC)c(C)c3C)c2)nn1`, the call was inactive.

As to `O=C(NC1(C(F)(F)F)N=C(c2ccccc2)N(C2CCCCC2)C1=O)c1ccccc1F` (configuration not stated), the compound was classed as inactive.

`Cc1ccc(CCNC(=O)c2ccc3c(c2)nc2n3CCC(C)C2)cc1` (configuration not stated): the call was inactive.

Regarding `Cc1ccccc1NC(=O)Cn1c(=O)n(CCCCC(=O)NCc2ccccc2Cl)c(=O)c2ccccc21`, the compound was classed as inactive.

For the origin of these results see PubChem BioAssay AID1347077 (National Center for Advancing Translational Sciences (NCATS), 2019).
